This note sets out measurements from PubChem BioAssay AID2685 (National Center for Advancing Translational Sciences (NCATS), 2010).

In all, about 320,000 compounds went through this assay and about 2,100 (0.66%) were called active. Inconclusive results (about 53%) are left out. Calls follow the shape of the dose curve; as a rule, active = well fitted inhibition curve with a large enough effect in the signal ratio, with a control signal flat (not every such curve was filed as active); inconclusive = small, poorly fitted or top-dose-only effect, or effect the other way, or a change in a side signal; inactive = flat fitted curve, though single readings scatter; the % refers to the signal ratio. This excerpt belongs to a sample that is enriched for actives.
Potency is read from the fitted curve at half-maximal effect.

The nature of this experiment: qHTS Assay for Lipid Storage Modulators in Drosophila S3 Cells.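 As to cell number change: cells counted by Cell Tracker Red CMTPX staining in the red channel.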 As to lipid storage change, negative = inhibition: % is scaled to controls: 0 for no effect and ±100 for the full control effect. To be noted: BODIPY lipid droplet fluorescence, 18-24 h, cells fed with added oleic acid; cell number change: measured here: cell count max response; series mostly up to 46.1 µM; lipid storage change, negative = inhibition: at the top concentration. The procedure, abridged: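 Drosophila S3 cells got compounds at several concentrations plus oleic acid (400 uM solution). Laser-scanning cytometry with 488 nm excitation read lipid droplets at 500-530 nm and cells at 575-640 nm. Percent activity was relative to 20 uM Triacsin C.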
`COc1ccc(CC2(CO)CCN(C(C)Cc3ccc(Cl)cc3)CC2)cc1` (stereo not given): the compound was classed as inactive and the cell number change was -1.88%.
Take `COc1ccc(OC)c(-c2csc(NC(=O)C3CSC4(C)CCC(=O)N34)n2)c1` (stereo not given): the “lipid storage change, negative = inhibition” value was 24.3% (inactive).
For `COc1ccc2sc(-c3ccccc3OC)c(C#CCCO)c2c1`, the result was inactive and the cell number change was found to be -1.81%.
Turning to `Cn1c(=O)[nH]c(=O)c2c1nc(SCCN1CCCCC1)n2Cc1ccccc1`, the “lipid storage change, negative = inhibition” value is 18.7% (inactive).
`CC(=O)c1ccc(NC(=O)CN(C)CC(=O)Nc2cccc(F)c2)cc1`: the “lipid storage change, negative = inhibition” value is 7.62% (inactive) and the cell number change was 10.5%.
For `Cc1ccc(C)c(C2C(=O)c3ccccc3C2=O)c1`, the “lipid storage change, negative = inhibition” value was -0.949% (inactive) and the cell number change was -8.26%.
Turning to `CCN(CC)S(=O)(=O)c1ccc(C(=O)/C=C/c2ccc(-c3ccc([N+](=O)[O-])cc3)o2)cc1`, the “lipid storage change, negative = inhibition” value was -2.16% (inactive) and the cell number change is 6.91%.
Turning to `COc1ccc(N2CCn3c2nc2c3c(=O)n(CCN3CCOCC3)c(=O)n2C)cc1`, the “lipid storage change, negative = inhibition” value is 22.2% (inactive) and the cell number change was found to be -1.98%.
On to `COc1ccc(-c2cc(=O)oc3c(C)c(OCC(=O)N(C)C)ccc23)cc1`, for which the compound was called inactive.
As for `CC(C(=O)NC1=NCCS1)N1C(=O)c2ccccc2C1=O` (stereo not given), the “lipid storage change, negative = inhibition” value is 4.57% (inactive) and the cell number change is -6.04%.
Consider `CC(=O)Nc1ccc(S(=O)(=O)NCC(=O)OCC(=O)N2CCCc3ccccc32)cc1`, for which the “lipid storage change, negative = inhibition” value was 17.9% (inactive) and the cell number change turned out to be -6.74%.
Regarding `CN1CCN(NC(=O)c2ccc(S(=O)(=O)N3CC4(C)CC3CC(C)(C)C4)cc2)CC1` (stereo not given), the “lipid storage change, negative = inhibition” value is -1.05% (inactive) and the cell number change was 3.86%.
For `Cc1ccc(CNC(=O)C(Cc2ccccc2)NS(=O)(=O)c2cccs2)cc1` (stereo not given), the compound was called inactive.
Turning to `COc1ccccc1OCc1cc(C(=O)N2CCCC(OCc3cccnc3)C2)no1` (stereo not given), the “lipid storage change, negative = inhibition” value is -8.97% (inactive) and the cell number change was 8.19%.
Consider `Cn1c(N)c(C(=O)COC(=O)CNS(=O)(=O)c2cccc(Cl)c2)c(=O)n(C)c1=O`, for which the “lipid storage change, negative = inhibition” value was -4.82% (inactive) and the cell number change was -1.55%.
As for `O=C(O)c1cc([N+](=O)[O-])ccc1N1CCC(Cc2ccccc2)CC1`, the “lipid storage change, negative = inhibition” value is 9.81% (inactive) and the cell number change worked out at 4.05%.
With `CCOc1ccc(/C=C/c2nc(C#N)c(NCCCOC)o2)cc1`, the Potency was 18.4 µM (active) and the cell number change is -10.5%.
As for `CC(=O)c1c(C)[nH]c(C(=O)Nc2nccs2)c1C`, the “lipid storage change, negative = inhibition” value was -1.32% (inactive) and the cell number change is 5.23%.
For `CC(=O)OCC(=O)[C@@]1(O)CC[C@H]2[C@@H]3CCC4=CC(=O)CC[C@]4(C)[C@H]3C(=O)C[C@@]21C`, in that order: -19.1% (inactive) and 11.1%.
As for `CC(Oc1cc2oc(=O)c3c(c2cc1Cl)CCC3)C(=O)NCCN1CCOCC1` (stereo not given), the outcome was inactive and the cell number change is 9.27%.
For the compound `CC1Cc2ccccc2C(CCc2ccccc2)=N1` (stereo not given), the “lipid storage change, negative = inhibition” value is -0.249% (inactive) and the cell number change was -1.48%.
In the same order, the values of `Cc1ccc(NC(=O)CSc2ccccc2NC(=O)c2ccccc2Cl)cc1Cl` are 8.64% (inactive) and 13.7%.
With `COc1ccc(CN(CC(=O)NCc2ccccc2)C(=O)c2csnn2)cc1`, the “lipid storage change, negative = inhibition” value was 12.1% (inactive) and the cell number change was 1.68%.
As to `COCCNC(=O)c1ccc2c(c1)S(=O)(=O)c1cc(Cl)ccc1C2=O`, the Potency is 5.8 µM (active) and the cell number change worked out at 9.21%.
As for `Cc1noc(C)c1COC(=O)c1cc(S(=O)(=O)N2CCOCC2)ccc1F`, the “lipid storage change, negative = inhibition” value was 16% (inactive) and the cell number change was found to be 4.32%.
Take `CCN(C(=O)COC(=O)COc1ccc2c(C)cc(=O)oc2c1)C1CCS(=O)(=O)C1` (stereo not given): the Potency was 0.0461 µM (active) and the cell number change is -49.7%.
As to `O=C(Nc1ccc(F)cc1)c1cc(Cl)sc1Cl`, the “lipid storage change, negative = inhibition” value is 5.17% (inactive) and the cell number change turned out to be -1.56%.
In the same order, the values of `Cc1ncc(CO)c(/C=N/NC(=O)c2ccccc2Br)c1O` are -8.28% (inactive) and 0.48%.
As to `Cc1c(C(=O)OC(C)C)nnn1-c1nonc1N`, the “lipid storage change, negative = inhibition” value was -3.46% (inactive) and the cell number change worked out at 7.24%.
Regarding `Cc1ccccc1C(=O)NCCn1cc(SCC(=O)NCC2CCCO2)c2ccccc21` (stereo not given), the “lipid storage change, negative = inhibition” value was -8.86% (inactive) and the cell number change came out at 4.31%.
As for `Nc1nc(COc2ccc(F)cc2Cl)nc(N2CCCCC2)n1`, the result was inactive.
For the compound `Clc1cccc(NCc2nnc(SCc3ccccc3)o2)c1`, the “lipid storage change, negative = inhibition” value is 9.23% (inactive) and the cell number change turned out to be -10.7%.
Regarding `Cc1cc(=O)[nH]c(SCC(=O)Nc2nc3c(s2)CCCC3)n1`, the “lipid storage change, negative = inhibition” value is -0.416% (inactive) and the cell number change stood at 12.9%.
With `CCOc1cc(/C=C2\SC(=S)N(N3CCOCC3)C2=O)ccc1O`, the compound was called inactive and the cell number change is -15.1%.
`CCOC(=O)c1ccc(-c2csc(NC(=O)CN3CCC(C)CC3)n2)cc1`: the Potency was 2.91 µM (active) and the cell number change was 3.78%.
As to `CC1Sc2ccc(S(=O)(=O)NCCc3ccc(S(N)(=O)=O)cc3)cc2NC1=O` (stereo not given), the Potency is 2.59 µM (active) and the cell number change was -0.885%.
With `COc1ccc(C(=O)Nc2nnc(SCC(=O)NCc3ccco3)s2)cc1OC`, the compound was classed as inactive.
Turning to `CCCC(=O)Nc1cc(C(=O)O)ccc1Sc1ccccc1`, the “lipid storage change, negative = inhibition” value was -8.07% (inactive) and the cell number change came to -3.48%.
Take `CN(CC(=O)Nc1ccc(F)cc1)C(=O)c1ccc(N2C(=O)CCC2=O)cc1`: the “lipid storage change, negative = inhibition” value was 14.9% (inactive) and the cell number change is 5.41%.
In the same order, the values of `Cc1ccc(CSc2nsc(C)c2C#N)cc1` are 16.1% (inactive) and 8.89%.
For the compound `CC(=O)Cn1c(C(F)(F)F)nc2ccccc21`, the “lipid storage change, negative = inhibition” value was -2.72% (inactive) and the cell number change was -7.24%.
Regarding `O=C(COC(=O)C1CSC2(c3ccc(F)cc3)CCC(=O)N12)NC(=O)NC1CCCC1` (stereo not given), the “lipid storage change, negative = inhibition” value was -22.5% (inactive) and the cell number change was 8.51%.
For `COc1ccc(CNC(=O)c2cc(C3CC3)nc3c2cnn3C(C)C)cc1OC`, the Potency is 11.6 µM (active) and the cell number change is 1.25%.
With `CCc1cccc(CC)c1NC(=O)COC(=O)CC1c2ccccc2CCN1S(=O)(=O)c1ccccc1` (stereo not given), the “lipid storage change, negative = inhibition” value is -0.415% (inactive) and the cell number change worked out at 0.0752%.
Turning to `CC(NC(=O)NCCCC(=O)O)(C(F)(F)F)C(F)(F)F`, the Potency was 29.1 µM (active) and the cell number change was -5.28%.
As for `COc1cc([N+](=O)[O-])ccc1N1C(=O)C2C3C=CC(C4CC34)C2C1=O` (stereo not given), the “lipid storage change, negative = inhibition” value is -12.7% (inactive) and the cell number change was -23.6%.
For `CN(C)CC(C)(C)CNS(=O)(=O)c1ccc(Cl)cc1`, the “lipid storage change, negative = inhibition” value was 1.02% (inactive) and the cell number change was 27.8%.
Turning to `CC(C)=CCCC(C)CN(C)CCc1ccccn1` (stereo not given), the Potency is 18.4 µM (active) and the cell number change is -0.762%.
